# According to publication PMC7862700, “An all-to-all approach to the identification of sequence-specific readers for epigenetic DNA modifications on cytosine”:
# Legend:
# Experiment in all cases: DAPPL (digital affinity profiling via proximity ligation, sequencing); 10 mM Tris-HCl pH 7.5, 50 mM NaCl, 1 mM DTT, 4% glycerol, room temperature, 30 min; GST-TFs on glutathione beads, 16-mer random dsDNA library, 0.1% formaldehyde crosslink after washing; high values mean tight binding
# Settings in all cases: protein: recombinant; tags: N-terminal GST; dsDNA, one strand shown
# [1] = molecular target: T1, FLI1 (Homo sapiens, UniProt Q01543 1-452)
# T1 sequence: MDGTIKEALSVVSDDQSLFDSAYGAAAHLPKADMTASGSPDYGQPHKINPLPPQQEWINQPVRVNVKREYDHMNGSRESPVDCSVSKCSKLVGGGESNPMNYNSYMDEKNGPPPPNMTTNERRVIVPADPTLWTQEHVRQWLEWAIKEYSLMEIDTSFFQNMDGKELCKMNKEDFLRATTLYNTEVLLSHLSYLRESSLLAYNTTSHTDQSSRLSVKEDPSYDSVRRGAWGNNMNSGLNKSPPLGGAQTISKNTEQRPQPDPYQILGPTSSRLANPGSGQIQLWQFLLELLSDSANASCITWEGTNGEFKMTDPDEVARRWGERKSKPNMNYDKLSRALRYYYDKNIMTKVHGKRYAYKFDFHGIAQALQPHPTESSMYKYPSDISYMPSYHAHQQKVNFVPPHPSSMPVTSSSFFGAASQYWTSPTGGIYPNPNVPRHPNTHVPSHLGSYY
# In short: (§1)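 Binding signal is given per hexamer as its read frequency for a factor divided by its frequency in the tag-only sample. GST-fused human transcription factors were expressed in yeast, captured on glutathione beads, barcoded with DNA and pooled with that sample, then incubated with 200 nmole of a 16-mer random double-stranded DNA library in Tris/NaCl/DTT/glycerol buffer for 30 min at room temperature. The pools were then washed, crosslinked, proximity-ligated, amplified by PCR and sequenced on an Illumina NextSeq500.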
# [2] = molecular target: T2, ELK1 (Homo sapiens, UniProt P19419 1-428)
# T2 sequence: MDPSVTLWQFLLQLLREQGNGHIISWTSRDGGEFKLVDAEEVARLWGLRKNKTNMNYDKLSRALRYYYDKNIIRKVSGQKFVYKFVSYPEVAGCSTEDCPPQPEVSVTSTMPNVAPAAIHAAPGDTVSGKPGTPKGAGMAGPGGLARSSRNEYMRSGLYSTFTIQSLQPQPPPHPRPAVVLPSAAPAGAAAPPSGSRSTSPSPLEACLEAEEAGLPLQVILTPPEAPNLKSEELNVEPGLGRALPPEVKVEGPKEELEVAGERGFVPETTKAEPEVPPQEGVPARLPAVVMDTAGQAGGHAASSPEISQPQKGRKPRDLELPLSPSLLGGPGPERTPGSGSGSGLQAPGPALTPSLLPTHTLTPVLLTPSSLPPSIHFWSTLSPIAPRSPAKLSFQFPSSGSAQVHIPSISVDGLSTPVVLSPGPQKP
# In short: as §1
# [3] = molecular target: T3, GABPA (Homo sapiens, UniProt Q06546 1-454)
# T3 sequence: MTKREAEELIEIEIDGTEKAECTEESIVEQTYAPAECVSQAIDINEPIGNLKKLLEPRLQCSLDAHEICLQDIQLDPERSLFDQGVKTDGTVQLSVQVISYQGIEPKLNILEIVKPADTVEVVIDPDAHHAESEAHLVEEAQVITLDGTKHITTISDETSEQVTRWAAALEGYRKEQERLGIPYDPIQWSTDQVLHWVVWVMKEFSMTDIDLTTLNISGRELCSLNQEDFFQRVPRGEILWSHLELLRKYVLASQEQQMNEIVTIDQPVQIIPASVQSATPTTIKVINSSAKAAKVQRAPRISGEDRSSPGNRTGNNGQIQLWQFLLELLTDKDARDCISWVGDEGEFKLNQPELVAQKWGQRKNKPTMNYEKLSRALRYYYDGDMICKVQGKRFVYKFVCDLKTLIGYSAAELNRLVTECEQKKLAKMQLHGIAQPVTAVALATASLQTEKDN
# In short: as §1
# [4] = molecular target: T4, ERG (Homo sapiens, UniProt P11308 1-479)
# T4 sequence: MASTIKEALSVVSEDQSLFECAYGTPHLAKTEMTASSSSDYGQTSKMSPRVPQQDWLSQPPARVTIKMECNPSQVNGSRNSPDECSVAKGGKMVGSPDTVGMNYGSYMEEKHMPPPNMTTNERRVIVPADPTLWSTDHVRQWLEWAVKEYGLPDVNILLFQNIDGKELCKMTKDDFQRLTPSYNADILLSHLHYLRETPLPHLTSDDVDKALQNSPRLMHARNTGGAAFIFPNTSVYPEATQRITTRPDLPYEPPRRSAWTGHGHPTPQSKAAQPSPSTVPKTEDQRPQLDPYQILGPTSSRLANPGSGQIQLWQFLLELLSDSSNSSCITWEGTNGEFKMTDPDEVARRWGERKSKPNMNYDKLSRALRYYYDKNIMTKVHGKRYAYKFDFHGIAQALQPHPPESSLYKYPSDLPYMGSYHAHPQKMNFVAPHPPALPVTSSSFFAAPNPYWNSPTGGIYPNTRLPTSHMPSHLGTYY
# In short: as §1
# [5] = molecular target: ELF1 (Homo sapiens, UniProt P32519 1-619)
# In short: as §1
# [6] = molecular target: T5, EHF (Homo sapiens, UniProt Q9NZC4 1-300)
# T5 sequence: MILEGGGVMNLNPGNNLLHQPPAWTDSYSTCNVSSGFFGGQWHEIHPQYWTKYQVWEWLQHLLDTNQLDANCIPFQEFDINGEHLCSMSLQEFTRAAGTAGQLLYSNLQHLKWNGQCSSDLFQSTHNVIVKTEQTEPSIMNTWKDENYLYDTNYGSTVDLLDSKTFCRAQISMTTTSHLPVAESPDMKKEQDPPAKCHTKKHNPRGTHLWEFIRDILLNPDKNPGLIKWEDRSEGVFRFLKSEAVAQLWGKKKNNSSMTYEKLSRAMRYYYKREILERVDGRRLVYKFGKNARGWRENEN
# In short: as §1
# [7] = molecular target: SPIB (Homo sapiens, UniProt Q01892 1-262)
# In short: as §1
# [8] = molecular target: T6, ELK3 (Homo sapiens, UniProt P41970 1-407)
# T6 sequence: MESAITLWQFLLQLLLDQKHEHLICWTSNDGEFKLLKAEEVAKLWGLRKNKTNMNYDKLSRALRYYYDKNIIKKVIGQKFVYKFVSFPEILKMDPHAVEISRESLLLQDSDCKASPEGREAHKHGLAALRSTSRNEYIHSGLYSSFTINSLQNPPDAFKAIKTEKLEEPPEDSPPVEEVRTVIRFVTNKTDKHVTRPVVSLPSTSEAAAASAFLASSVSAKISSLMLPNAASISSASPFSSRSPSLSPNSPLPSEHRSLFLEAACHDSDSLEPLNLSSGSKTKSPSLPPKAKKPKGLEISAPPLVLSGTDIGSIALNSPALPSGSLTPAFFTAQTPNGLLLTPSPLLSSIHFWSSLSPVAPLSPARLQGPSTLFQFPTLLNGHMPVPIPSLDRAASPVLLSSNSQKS
# In short: as §1
# [9] = molecular target: T7, FEV (Homo sapiens, UniProt Q99581 1-238)
# T7 sequence: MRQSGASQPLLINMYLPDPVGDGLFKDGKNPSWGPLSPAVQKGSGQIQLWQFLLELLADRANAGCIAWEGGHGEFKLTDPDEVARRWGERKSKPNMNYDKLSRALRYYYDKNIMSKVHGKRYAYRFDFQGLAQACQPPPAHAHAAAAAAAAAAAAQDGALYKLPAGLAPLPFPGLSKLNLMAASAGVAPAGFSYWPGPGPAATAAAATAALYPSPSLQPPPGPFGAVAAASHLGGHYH
# In short: as §1
# [10] = molecular target: ETV5 (Homo sapiens, UniProt P41161 1-510)
# In short: as §1
# [11] = molecular target: T8, SPIC (Homo sapiens, UniProt Q8N5J4 1-248)
# T8 sequence: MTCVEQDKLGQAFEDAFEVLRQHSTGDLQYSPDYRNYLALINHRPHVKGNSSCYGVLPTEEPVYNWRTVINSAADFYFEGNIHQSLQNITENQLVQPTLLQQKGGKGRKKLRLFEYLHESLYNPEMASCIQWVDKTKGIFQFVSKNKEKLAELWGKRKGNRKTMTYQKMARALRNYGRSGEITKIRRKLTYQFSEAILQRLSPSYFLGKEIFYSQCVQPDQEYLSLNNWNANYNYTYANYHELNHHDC
# In short: as §1
# [12] = molecular target: ETV1 (Homo sapiens, UniProt P50549 1-477)
# In short: as §1
# [13] = molecular target: T9, ERF (Homo sapiens, UniProt P50548 1-548)
# T9 sequence: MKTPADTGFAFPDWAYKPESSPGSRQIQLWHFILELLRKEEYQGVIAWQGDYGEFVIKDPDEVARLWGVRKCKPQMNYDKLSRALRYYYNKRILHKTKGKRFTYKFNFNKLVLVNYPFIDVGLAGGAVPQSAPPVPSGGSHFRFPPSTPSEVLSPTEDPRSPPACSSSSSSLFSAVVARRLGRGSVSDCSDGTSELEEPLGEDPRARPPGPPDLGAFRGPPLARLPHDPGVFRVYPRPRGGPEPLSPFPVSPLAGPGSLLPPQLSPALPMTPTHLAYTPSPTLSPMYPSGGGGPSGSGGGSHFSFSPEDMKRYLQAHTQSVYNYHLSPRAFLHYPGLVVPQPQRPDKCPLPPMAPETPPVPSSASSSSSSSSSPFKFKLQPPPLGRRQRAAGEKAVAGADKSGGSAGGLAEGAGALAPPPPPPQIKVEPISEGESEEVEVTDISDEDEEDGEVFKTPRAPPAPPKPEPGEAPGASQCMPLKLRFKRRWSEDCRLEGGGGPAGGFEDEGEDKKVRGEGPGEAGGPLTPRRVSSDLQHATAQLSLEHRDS
# In short: as §1
# [14] = molecular target: T10, ETV3L (Homo sapiens, UniProt Q6ZN32 1-361)
# T10 sequence: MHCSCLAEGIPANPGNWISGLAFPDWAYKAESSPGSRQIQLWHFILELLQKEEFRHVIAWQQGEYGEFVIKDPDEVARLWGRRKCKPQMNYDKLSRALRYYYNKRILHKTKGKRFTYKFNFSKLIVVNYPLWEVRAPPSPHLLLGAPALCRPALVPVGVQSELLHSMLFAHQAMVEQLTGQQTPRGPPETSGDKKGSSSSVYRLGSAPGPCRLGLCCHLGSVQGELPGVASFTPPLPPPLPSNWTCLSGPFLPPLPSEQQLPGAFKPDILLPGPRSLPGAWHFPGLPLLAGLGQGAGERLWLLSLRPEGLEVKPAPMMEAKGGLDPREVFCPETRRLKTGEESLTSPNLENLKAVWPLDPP
# In short: as §1
# [15] = molecular target: T11, ETS2 (Homo sapiens, UniProt P15036 1-469)
# T11 sequence: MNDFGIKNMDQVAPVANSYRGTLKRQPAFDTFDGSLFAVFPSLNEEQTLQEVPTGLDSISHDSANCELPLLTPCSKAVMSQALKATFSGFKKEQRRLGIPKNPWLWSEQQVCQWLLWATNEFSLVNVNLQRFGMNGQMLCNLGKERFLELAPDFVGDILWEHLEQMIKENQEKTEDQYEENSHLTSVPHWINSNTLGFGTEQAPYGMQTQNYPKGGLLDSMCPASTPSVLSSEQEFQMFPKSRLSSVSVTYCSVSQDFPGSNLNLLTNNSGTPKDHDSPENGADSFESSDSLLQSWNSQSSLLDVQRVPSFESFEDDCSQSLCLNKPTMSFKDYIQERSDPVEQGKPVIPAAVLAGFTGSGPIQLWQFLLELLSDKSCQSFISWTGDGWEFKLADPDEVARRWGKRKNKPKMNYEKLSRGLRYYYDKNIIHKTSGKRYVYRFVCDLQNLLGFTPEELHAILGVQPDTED
# In short: as §1
# [16] = molecular target: T12, ETV3 (Homo sapiens, UniProt P41162-2 1-143)
# T12 sequence: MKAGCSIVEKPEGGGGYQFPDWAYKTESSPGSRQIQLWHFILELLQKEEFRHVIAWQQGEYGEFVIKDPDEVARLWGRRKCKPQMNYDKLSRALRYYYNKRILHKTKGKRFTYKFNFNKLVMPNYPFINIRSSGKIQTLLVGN
# In short: as §1
# [17] = molecular target: ETV6 (Homo sapiens, UniProt P41212 1-452)
# In short: as §1
# Chain of SPIB (Q01892 whole entry): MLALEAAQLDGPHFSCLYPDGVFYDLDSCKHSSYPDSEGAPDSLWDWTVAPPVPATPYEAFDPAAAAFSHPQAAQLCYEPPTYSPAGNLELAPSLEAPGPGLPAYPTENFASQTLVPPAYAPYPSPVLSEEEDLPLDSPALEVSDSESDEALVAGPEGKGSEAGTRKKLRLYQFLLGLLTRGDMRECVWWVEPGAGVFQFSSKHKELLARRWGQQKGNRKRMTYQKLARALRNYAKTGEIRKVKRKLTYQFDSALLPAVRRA
# Chain of ELF1 (P32519 whole entry): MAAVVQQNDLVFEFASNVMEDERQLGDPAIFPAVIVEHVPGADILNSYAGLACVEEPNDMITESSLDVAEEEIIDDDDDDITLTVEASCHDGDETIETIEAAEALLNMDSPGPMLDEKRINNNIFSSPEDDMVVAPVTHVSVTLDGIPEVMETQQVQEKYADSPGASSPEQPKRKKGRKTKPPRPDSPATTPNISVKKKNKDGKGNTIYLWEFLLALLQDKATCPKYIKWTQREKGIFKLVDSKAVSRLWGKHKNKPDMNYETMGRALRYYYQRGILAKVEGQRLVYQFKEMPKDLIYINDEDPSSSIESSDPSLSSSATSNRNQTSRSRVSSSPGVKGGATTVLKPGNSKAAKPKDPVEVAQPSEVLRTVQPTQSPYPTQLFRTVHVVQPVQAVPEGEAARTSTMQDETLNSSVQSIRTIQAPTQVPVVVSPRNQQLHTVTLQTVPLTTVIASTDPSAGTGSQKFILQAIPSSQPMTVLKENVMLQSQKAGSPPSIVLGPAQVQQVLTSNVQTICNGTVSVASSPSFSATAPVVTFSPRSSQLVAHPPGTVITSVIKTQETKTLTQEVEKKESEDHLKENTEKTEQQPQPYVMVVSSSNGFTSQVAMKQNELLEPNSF
# Chain of ETV6 (P41212 whole entry): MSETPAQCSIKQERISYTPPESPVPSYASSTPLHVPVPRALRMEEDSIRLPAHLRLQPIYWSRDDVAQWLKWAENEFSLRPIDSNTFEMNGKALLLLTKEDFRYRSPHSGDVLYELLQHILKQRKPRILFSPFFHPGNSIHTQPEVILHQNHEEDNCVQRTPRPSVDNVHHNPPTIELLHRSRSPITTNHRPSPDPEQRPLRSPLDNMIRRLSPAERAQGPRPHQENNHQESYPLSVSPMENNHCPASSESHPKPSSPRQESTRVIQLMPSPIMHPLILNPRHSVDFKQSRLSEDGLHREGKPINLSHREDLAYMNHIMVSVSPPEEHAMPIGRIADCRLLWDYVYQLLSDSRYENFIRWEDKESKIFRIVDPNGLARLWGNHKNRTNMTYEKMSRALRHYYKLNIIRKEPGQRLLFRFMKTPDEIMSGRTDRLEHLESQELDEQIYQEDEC
# Chain of ETV5 (P41161 whole entry): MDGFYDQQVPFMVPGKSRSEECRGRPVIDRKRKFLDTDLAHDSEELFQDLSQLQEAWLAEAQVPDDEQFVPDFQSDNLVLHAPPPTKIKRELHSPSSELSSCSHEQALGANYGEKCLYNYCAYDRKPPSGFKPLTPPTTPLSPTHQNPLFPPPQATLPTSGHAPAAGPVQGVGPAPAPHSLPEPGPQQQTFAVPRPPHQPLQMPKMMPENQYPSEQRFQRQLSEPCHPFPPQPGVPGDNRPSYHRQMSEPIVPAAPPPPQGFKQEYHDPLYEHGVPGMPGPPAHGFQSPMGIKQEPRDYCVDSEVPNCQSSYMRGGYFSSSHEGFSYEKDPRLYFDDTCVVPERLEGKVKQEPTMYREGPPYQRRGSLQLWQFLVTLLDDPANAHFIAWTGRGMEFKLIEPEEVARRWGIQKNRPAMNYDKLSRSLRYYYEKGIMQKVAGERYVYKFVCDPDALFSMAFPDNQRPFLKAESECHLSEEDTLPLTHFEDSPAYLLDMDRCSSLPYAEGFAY
# Chain of ETV1 (P50549 whole entry): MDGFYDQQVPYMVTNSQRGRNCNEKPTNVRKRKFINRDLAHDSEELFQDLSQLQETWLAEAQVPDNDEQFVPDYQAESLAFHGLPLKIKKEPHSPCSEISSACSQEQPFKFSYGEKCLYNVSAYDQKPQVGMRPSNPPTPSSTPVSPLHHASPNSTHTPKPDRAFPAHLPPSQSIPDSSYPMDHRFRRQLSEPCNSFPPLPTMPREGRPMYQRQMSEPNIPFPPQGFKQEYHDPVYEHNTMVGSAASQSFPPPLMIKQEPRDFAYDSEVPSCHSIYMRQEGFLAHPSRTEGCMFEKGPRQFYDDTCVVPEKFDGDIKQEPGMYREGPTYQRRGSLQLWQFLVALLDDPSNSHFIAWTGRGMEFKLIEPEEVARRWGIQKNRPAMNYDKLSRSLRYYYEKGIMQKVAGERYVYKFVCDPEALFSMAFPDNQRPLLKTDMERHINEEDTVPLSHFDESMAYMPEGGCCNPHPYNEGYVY
sequence,measurement,setting,value
CAACCG,binding signal,[1],"1.11 fold enrichment (6-mer frequency, TF over GST control)"
same,binding signal,[2],"1.13 fold enrichment (6-mer frequency, TF over GST control)"
same,binding signal,[3],"1 fold enrichment (6-mer frequency, TF over GST control)"
same,binding signal,[4],"1.11 fold enrichment (6-mer frequency, TF over GST control)"
same,binding signal,[5],"1.03 fold enrichment (6-mer frequency, TF over GST control)"
same,binding signal,[6],"1.06 fold enrichment (6-mer frequency, TF over GST control)"
same,binding signal,[7],"1.15 fold enrichment (6-mer frequency, TF over GST control)"
same,binding signal,[8],"1.2 fold enrichment (6-mer frequency, TF over GST control)"
same,binding signal,[9],"1.28 fold enrichment (6-mer frequency, TF over GST control)"
same,binding signal,[10],"1.03 fold enrichment (6-mer frequency, TF over GST control)"
same,binding signal,[11],"1.02 fold enrichment (6-mer frequency, TF over GST control)"
same,binding signal,[12],"1.06 fold enrichment (6-mer frequency, TF over GST control)"
same,binding signal,[13],"1.03 fold enrichment (6-mer frequency, TF over GST control)"
same,binding signal,[14],"1.09 fold enrichment (6-mer frequency, TF over GST control)"
same,binding signal,[15],"1.11 fold enrichment (6-mer frequency, TF over GST control)"
same,binding signal,[16],"1.08 fold enrichment (6-mer frequency, TF over GST control)"
same,binding signal,[17],"1.13 fold enrichment (6-mer frequency, TF over GST control)"
